# Test results reported in PubChem BioAssay.
# Activity calls are given as the source filed them. Unless noted, how the calls were made is not given here.
# Experiments:
# [1] = system: Wnt5a (protein binding on small-molecule microarray); assay: small molecules binding Wnt5a protein – biophysical, small-molecule microarray, 635/667 nm fluorescence, primary screen (AID 1142); conditions: 635 nm fluorescence, higher = more signal;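 further: fluorescence read at 667 nm with signal to noise per printed feature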
# [2] = ATP-based viability of Huh7 replicon cells – cell-based, CellTiter-Glo luminescence, basal, 48 h, cytotoxicity control for HCV replication inhibitor project, primary screen (AID 1143); conditions: higher = more signal, called active from +8 up or from −8 down;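 further: Huh7 hepatoma cells carrying a hepatitis C replication reporter with no stimulus; test concentration not given here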
# [3] = Pseudomonas biofilm growth suppression – PAO1 strain, BacTiter-Glo luminescence, LB-PBS, primary screen (AID 1144); conditions: P. aeruginosa PAO1 biofilm, 12 h, higher = more signal
# [4] = basal CRE-LacZ reporter activity in PC12 – cell-based, unstimulated, primary screen (AID 1145); conditions: no forskolin, luminescence, 4.5 h, higher = more signal, called active from +8 up or from −8 down
# [5] = forskolin-driven CRE-LacZ activity in PC12 – cell-based, CRE-LacZ reporter, forskolin-stimulated, primary screen (AID 1146); conditions: luminescence, 4.5 h, higher = more signal, called active from +8 up or from −8 down;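 further: PC12 cells with 6xCRE LacZ reporter stimulated by forskolin 10 µM; beta-galactosidase reporter signal reflecting CREB driven transcription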
# [6] = target: Streptavidin (Streptomyces avidinii) (UniProt P22629); assay: compounds binding control protein streptavidin – biophysical, small-molecule microarray, 635/667 nm fluorescence, artefact control for SMM compound annotation, primary screen (AID 1147); conditions: higher = more signal;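 further: signal reflects streptavidin binding to arrayed compounds as a control protein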
# Streptavidin (Streptomyces avidinii), sequence (P22629 whole entry, looked up): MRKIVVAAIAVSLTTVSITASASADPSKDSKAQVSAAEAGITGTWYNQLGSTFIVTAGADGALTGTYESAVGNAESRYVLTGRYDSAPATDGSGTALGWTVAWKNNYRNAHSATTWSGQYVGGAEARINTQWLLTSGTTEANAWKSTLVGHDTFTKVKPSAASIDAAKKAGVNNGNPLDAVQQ
# [7] = probe aInhba binding on compound microarray – biochemical, small-molecule microarray, 635/667 nm fluorescence, primary screen (AID 1148); conditions: higher = more signal;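 further: score merges 667nm spot fluorescence with signal-to-noise for antibody binding to printed compounds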
# Torsin-1A (Homo sapiens) [8] = target: Torsin-1A (Homo sapiens) (UniProt O14656); assay: TOR1A wild-type binding on microarray – cell lysate, small-molecule microarray, lysate, 635/667 nm, primary screen (AID 1149); conditions: COS7 hTOR1A-WT lysate, 635 nm fluorescence, higher = more signal
# Torsin-1A (Homo sapiens), sequence (O14656 whole entry, looked up): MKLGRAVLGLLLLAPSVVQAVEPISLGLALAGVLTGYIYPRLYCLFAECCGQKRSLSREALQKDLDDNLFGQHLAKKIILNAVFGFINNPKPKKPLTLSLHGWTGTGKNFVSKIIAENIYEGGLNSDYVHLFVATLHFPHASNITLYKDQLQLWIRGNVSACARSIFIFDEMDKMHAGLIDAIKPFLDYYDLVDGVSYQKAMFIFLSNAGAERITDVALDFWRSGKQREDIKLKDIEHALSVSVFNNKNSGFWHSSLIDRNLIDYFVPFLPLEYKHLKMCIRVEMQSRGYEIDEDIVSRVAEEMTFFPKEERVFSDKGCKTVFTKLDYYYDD
# Torsin-1A (Homo sapiens) [9] = target: Torsin-1A (Homo sapiens) (UniProt O14656); assay: torsin A mutant lysate binding on microarrays – cell lysate, small-molecule microarray, COS7 lysate, 635/667 nm fluorescence, primary screen (AID 1150); conditions: COS7 hTOR1A mutant lysate, 635 nm fluorescence, higher = more signal;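 further: score pools 667 nm emission and signal to noise measuring lysate protein binding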
# [10] = system: Sonic hedgehog protein (Shh); assay: Sonic hedgehog microarray binding compounds – biochemical, small-molecule microarray, 635/667 nm fluorescence, primary screen (AID 1151); conditions: 635 nm fluorescence, higher = more signal;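 further: Shh protein binding to compounds spotted on small-molecule microarray slides; score combines spot fluorescence intensity with signal-to-noise across triplicate slides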
SMILES,composite z-score [1],z-score [2],z-score [3],z-score [4],z-score [5],composite z-score [6],composite z-score [7],composite z-score (Torsin-1A (Homo sapiens) [8]),composite z-score (Torsin-1A (Homo sapiens) [9]),composite z-score [10]
CCOC(=O)[C@H](CC(C)C)NC(=O)CCC1CC(OC(=O)NCc2cccc3ccccc23)CC2(CCCC(COC(=O)NCc3cccc(C(F)(F)F)c3)O2)O1 (stereo not given in full),-0.0645,-0.0149 (inactive),-0.658 (inactive),0.288 (inactive),-0.274 (inactive),0.626,-0.0872,0.27,0.261,0.258
CC(C)=NO[C@H](C)c1cn([C@H](CO)Cc2ccccc2)nn1,-0.179,-0.684 (inactive),0.159 (inactive),1.61 (inactive),0.112 (inactive),1.14,-0.0178,-0.232,0.015,-0.195
CCOC(=O)[C@H](CC(C)C)NC(=O)CCC1CC(OC(=O)NCc2cccc3ccccc23)CC2(CCCC(COC(=O)NCCCN3CCCC3=O)O2)O1 (stereo not given in full),-0.144,-0.961 (inactive),-0.908 (inactive),-0.437 (inactive),0.501 (inactive),0.286,-0.128,0.316,0.299,0.956
CCc1cc2c(nc1CC)CCN(CCC(C)=NO[C@@H](C)c1cn([C@H](CO)Cc3ccccc3)nn1)C2,-0.144,-0.519 (inactive),0.434 (inactive),-0.892 (inactive),-1.03 (inactive),0.453,-0.0087,1.1,0.216,0.961
C#CCCCON=C1C[C@@H](O)[C@@H](O)[C@@H]2[C@@H]3C(=O)N(C(C)(C)C)C(=O)[C@@H]3CC[C@@H]12,0.0416,0.536 (inactive),0.945 (inactive),0.785 (inactive),0.262 (inactive),0.0462,-0.0762,-0.196,0.348,-1.22
CO[C@H]1COC(=O)[C@H](C)NC(=O)CC=C[C@@H](C)[C@H](OC)COC(=O)[C@@H](OCc2ccccc2)C=C[C@@H]1C,-0.0911,0.382 (inactive),0.213 (inactive),0.971 (inactive),-0.262 (inactive),-0.697,-0.0791,0.57,-0.0163,0.683
CC(C)CCN1CCc2nc(COc3ccccc3)c3c(c2C1)CO[C@@H](C)C3,0.0335,-0.265 (inactive),-0.372 (inactive),3.36 (inactive),-1.3 (inactive),0.414,0.0649,0.335,0.434,-0.284
O=C(NN=C1C[C@@H](O)[C@@H](O)[C@@H]2[C@@H]3C(=O)N(C[C@@H]4CCCO4)C(=O)[C@@H]3CC[C@@H]12)OCc1ccccc1,0.0252,-0.746 (inactive),0.556 (inactive),0.694 (inactive),0.13 (inactive),-0.34,-0.242,2.6,2.72,0.604
C#CCCCON=C1[C@H]2CCn3c(=O)n(-c4ccccc4)c(=O)n3[C@H]2[C@H](O)[C@@H]2O[C@H]12,0.0823,-0.146 (inactive),0.423 (inactive),-0.112 (inactive),0.462 (inactive),-0.126,-0.23,0.494,1.27,0.504
CCCCC#C[C@@H]1C=C[C@H](Oc2ccc(C(=O)OC)cc2)[C@@H](COC(=O)OCC)O1,0.769,-4.3 (inactive),0.0612 (inactive),0.291 (inactive),1.13 (inactive),0.25,-0.128,0.346,0.358,1.12
CON=C[C@@H](NS(=O)(=O)c1ccc(C)cc1)[C@H](C)C=CCC(=O)OC,0.0181,0.319 (inactive),-0.357 (inactive),0.173 (inactive),-0.196 (inactive),0.188,-0.128,0.379,-0.199,0.779
O=C1CCCC(C2=CCCCC2=O)C1 (stereo not given),0.18,0.211 (inactive),0.0656 (inactive),0.019 (inactive),-0.222 (inactive),-0.15,-0.0288,0.217,0.37,0.626
CC=CC1=C(CO)C(=O)[C@@H]2O[C@@H]2C1=O,0.189,-1.02 (inactive),-0.36 (inactive),0.0178 (inactive),3.64 (inactive),-0.842,-0.128,0.0039,-0.579,1.72
O=C1C[C@@H](O)[C@@H](O)[C@@H]2[C@@H]3C(=O)N(Cc4ccccc4)C(=O)[C@@H]3CC[C@@H]12,0.19,0.398 (inactive),-0.593 (inactive),1.06 (inactive),0.113 (inactive),0.413,0.0391,0.498,0.35,0.772
C[C@@H](c1ccccc1)N1C(=O)[C@H]2[C@H]3[C@H](O)[C@H](O)CC(=O)[C@H]3CC[C@H]2C1=O,0.0027,-0.273 (inactive),0.257 (inactive),-0.113 (inactive),0.209 (inactive),0.182,-0.145,0.0683,0.452,0.374
C[C@@H]1CC[C@H]2C(=O)O[C@@H](Cc3ccccc3)CN2[C@H]1c1ccc(Br)cc1,-0.0729,-0.309 (inactive),0.502 (inactive),0.583 (inactive),-0.143 (inactive),-0.0253,-0.133,0.433,0.533,0.656
CC(C)=CCCC(C)=CCON=C1C[C@@H](O)[C@@H](O)[C@@H]2[C@@H]3C(=O)N(C[C@@H]4CCCO4)C(=O)[C@@H]3CC[C@H]12,0.24,-0.296 (inactive),0.175 (inactive),-0.384 (inactive),0.174 (inactive),0.707,-0.162,1.4,1.33,1.67
CCOC(=O)[C@H](Cc1ccccc1)NC(=O)CCC1CC(OC(=O)NCCc2ccc(F)cc2)CC2(CCCC(COC(=O)NCCc3ccccc3OC)O2)O1 (stereo not given in full),0.359,-0.131 (inactive),0.248 (inactive),0.198 (inactive),-0.099 (inactive),0.536,-0.0897,0.196,0.721,1.54
C[n+]1ccc(-c2ccc(CO)cc2)cc1,-0.0113,0.0559 (inactive),0.466 (inactive),0.919 (inactive),0.723 (inactive),2.72,-0.0209,0.565,1.67,2.14
CCOC(=O)[C@H](Cc1ccccc1)NC(=O)CCC1CC(OC(=O)NCCc2ccc(F)cc2)CC2(CCCC(COC(=O)NCc3ccccc3)O2)O1 (stereo not given in full),0.0738,-0.471 (inactive),0.0402 (inactive),0.824 (inactive),1.63 (inactive),0.606,0.0074,0.409,0.129,0.952
COC(=O)[C@H]1O[C@@H](c2c(OC)c(OC)c(C)c(OC)c2OC)[C@H](C)[C@@H](O)[C@H]1C,0.2,0.299 (inactive),-0.895 (inactive),0.564 (inactive),1.12 (inactive),0.353,0.141,0.859,0.295,0.434
COc1ccc(O[C@H]2C=C[C@@H](c3ccccc3)O[C@@H]2CON=C(C)CCC(=O)OC[C@H]2O[C@H](c3ccccc3)C=C[C@@H]2Oc2ccc(OC)cc2)cc1,-0.874,-0.461 (inactive),0.107 (inactive),-0.887 (inactive),0.593 (inactive),0.204,-0.0136,-2.42,-1.43,2.02
CO[C@@H]1COC(=O)[C@@H]2CCCN2C(=O)[C@@H](C)COC(=O)CC=C[C@H]1C,0.667,-0.193 (inactive),-1.09 (inactive),1.03 (inactive),0.828 (inactive),0.119,-0.0427,0.826,0.962,0.895
CCOC(=O)[C@H](Cc1ccccc1)NC(=O)CCC1CC(OC(=O)NCc2ccc3c(c2)OCO3)CC2(CCCC(COC(=O)NCCc3ccccc3OC)O2)O1 (stereo not given in full),0.296,-0.415 (inactive),0.8 (inactive),17.2 (active),0.109 (inactive),1.19,-0.0937,0.479,0.252,0.995
COC(=O)CC=C[C@@H](C)[C@@H](C=NO[C@@H](C)c1cn([C@H](CO)Cc2ccccc2)nn1)NS(=O)(=O)c1ccc(C)cc1,0.062,-0.35 (inactive),0.606 (inactive),3.99 (inactive),-0.0697 (inactive),0.0525,0.0928,0.945,0.997,0.685
CCN1C(=O)[C@H]2[C@H]3[C@H](O)[C@H](O)CC(=NOCC(C)C)[C@@H]3CC[C@H]2C1=O,-0.111,-0.101 (inactive),0.258 (inactive),-0.929 (inactive),-0.2 (inactive),0.017,0.038,0.729,0.634,1.31
CO[C@H]1COC(=O)[C@@H](C)COC(=O)[C@H](C)NC(=O)CC=C[C@H]1C,0.0392,-0.378 (inactive),0.371 (inactive),-0.115 (inactive),-0.959 (inactive),-0.639,-0.176,1.15,0.991,1.6
Cn1c(=O)n2n(c1=O)[C@H]1[C@H](O)[C@@H]3O[C@@H]3C(=O)[C@H]1CC2,0.0242,0.0801 (inactive),0.0513 (inactive),-1.29 (inactive),-0.69 (inactive),0.924,-0.041,0.961,0.198,0.537
